Experimental data from the supplement of paper PMC10849652.
Targets with a hit are over-represented here; the source holds about 7,900 in all. About 0.6% of all pairs of compound and target were hits. Unmarked numbers belong to inactive results.

Compound: Cc1cc(SCc2sc(-c3ccc(C(F)(F)F)cc3)nc2C)ccc1OCC(=O)O
Assay: log2 fold change, soluble protein after heating vs DMSO (PISA); higher = thermal stabilisation; K562 cells, 10 uM, 30 min; active = over 0.2 and 3.5 SD of the protein, either way, in both replicates (recomputed)
Outline: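 K562 cells at 2×10^6 cells/mL were exposed to 10 μM compound for 30 min, then aliquots were heated for 3 min across 48°C-58°C, pooled, and extracted in PBS containing 0.5% NP-40 at 4°C. The supernatant after 21,000xg for 90 min was taken as soluble protein and measured by TMTpro 16plex LC-MS/MS with channel sums equalised. Thermal stability is reported relative to control samples, with values from duplicates. Fold changes are given on a log2 scale.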

UniProt Q13137, sequence (Q13137 whole entry, looked up): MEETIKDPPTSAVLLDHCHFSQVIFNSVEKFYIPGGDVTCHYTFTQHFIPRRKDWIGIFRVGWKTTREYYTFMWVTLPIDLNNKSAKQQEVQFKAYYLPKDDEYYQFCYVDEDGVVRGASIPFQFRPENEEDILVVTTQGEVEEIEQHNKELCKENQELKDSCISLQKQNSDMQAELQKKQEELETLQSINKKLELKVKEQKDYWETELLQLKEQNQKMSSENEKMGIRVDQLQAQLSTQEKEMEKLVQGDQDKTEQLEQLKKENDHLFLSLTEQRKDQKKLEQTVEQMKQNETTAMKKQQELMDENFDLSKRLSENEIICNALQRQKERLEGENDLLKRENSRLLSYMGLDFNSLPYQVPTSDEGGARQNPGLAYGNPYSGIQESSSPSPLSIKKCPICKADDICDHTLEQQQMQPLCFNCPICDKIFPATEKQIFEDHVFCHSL
UniProt Q9NXV6, sequence (Q9NXV6 whole entry, looked up): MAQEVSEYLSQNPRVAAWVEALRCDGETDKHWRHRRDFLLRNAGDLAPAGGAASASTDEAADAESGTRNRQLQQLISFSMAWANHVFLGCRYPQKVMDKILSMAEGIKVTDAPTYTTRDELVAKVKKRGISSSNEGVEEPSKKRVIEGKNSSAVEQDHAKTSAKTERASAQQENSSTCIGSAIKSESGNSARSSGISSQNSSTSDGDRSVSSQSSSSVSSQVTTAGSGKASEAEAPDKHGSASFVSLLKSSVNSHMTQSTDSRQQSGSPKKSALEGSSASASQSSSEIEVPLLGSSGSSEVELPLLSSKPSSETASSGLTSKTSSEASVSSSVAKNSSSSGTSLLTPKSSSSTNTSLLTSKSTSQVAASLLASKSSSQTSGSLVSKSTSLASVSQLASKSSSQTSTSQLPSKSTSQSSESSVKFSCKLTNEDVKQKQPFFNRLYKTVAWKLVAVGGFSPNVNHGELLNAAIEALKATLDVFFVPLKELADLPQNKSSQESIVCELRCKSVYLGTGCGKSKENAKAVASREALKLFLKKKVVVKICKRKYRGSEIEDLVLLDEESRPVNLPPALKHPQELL
UniProt Q99807, sequence (Q99807 whole entry, looked up): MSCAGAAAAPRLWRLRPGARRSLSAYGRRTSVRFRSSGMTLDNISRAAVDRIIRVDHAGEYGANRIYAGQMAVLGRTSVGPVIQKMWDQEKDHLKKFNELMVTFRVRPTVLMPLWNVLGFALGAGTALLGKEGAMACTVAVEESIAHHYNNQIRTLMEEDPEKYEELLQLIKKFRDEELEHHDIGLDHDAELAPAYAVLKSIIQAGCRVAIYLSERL
UniProt Q96G23, sequence (Q96G23 whole entry, looked up): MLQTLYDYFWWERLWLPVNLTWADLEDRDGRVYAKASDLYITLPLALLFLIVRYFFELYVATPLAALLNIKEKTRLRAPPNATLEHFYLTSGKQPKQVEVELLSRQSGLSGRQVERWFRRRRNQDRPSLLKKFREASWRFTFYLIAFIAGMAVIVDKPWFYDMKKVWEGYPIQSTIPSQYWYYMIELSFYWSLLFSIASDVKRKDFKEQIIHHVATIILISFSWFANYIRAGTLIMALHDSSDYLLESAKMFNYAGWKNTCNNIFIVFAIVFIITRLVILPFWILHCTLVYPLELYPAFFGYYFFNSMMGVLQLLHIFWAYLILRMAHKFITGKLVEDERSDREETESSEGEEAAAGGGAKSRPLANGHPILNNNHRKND
UniProt Q13057, sequence (Q13057 whole entry, looked up): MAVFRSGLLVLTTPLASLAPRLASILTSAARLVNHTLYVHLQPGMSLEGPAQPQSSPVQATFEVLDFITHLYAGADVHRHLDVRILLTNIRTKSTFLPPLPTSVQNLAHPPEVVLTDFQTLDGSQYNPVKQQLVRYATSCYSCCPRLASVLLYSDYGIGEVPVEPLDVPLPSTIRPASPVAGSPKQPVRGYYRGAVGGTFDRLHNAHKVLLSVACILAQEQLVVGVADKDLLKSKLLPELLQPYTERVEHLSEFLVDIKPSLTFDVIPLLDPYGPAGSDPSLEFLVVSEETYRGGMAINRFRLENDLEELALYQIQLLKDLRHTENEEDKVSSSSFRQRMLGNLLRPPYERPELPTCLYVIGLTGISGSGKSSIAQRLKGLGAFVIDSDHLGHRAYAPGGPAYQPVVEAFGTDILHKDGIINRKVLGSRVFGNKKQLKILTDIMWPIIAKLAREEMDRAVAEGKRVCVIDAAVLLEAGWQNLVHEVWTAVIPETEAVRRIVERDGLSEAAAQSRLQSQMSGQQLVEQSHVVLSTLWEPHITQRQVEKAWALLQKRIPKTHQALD
UniProt O75909, sequence (O75909 whole entry, looked up): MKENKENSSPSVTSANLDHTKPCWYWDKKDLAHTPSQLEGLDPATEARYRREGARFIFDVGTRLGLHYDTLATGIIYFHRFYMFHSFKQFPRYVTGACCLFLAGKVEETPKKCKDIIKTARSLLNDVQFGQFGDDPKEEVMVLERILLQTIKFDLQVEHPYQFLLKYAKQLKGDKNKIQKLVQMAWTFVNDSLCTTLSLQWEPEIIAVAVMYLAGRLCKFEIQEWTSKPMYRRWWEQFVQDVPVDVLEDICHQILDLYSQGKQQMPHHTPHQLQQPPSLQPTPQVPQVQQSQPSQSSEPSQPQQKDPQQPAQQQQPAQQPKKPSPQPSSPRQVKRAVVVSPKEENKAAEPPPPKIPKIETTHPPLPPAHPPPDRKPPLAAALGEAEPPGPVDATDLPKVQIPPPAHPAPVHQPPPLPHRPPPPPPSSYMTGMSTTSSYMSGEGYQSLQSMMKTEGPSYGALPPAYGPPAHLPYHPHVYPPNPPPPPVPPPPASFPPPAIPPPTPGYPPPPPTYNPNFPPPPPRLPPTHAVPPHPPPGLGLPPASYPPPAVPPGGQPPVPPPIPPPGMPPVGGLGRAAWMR
UniProt O75794, sequence (O75794 whole entry, looked up): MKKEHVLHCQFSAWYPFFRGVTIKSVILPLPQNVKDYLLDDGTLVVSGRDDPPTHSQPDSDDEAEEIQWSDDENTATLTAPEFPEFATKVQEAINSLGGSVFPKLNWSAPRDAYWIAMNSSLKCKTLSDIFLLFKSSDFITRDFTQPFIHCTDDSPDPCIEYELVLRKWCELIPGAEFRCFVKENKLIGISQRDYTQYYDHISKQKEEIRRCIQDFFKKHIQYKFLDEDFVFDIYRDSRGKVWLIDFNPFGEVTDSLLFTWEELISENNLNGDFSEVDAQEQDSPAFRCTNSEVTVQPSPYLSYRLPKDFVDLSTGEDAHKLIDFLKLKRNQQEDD
UniProt P48729, sequence (P48729 whole entry, looked up): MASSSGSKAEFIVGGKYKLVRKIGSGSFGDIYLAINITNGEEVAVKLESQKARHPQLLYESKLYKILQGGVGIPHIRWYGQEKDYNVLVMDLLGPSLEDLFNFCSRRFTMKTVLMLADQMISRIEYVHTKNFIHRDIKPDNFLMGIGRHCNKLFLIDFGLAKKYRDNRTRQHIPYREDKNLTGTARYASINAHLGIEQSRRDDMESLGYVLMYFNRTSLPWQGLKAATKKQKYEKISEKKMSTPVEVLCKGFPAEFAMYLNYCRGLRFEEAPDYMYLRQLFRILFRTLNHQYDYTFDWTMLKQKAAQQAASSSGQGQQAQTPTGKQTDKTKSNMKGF
UniProt P19397, sequence (P19397 whole entry, looked up): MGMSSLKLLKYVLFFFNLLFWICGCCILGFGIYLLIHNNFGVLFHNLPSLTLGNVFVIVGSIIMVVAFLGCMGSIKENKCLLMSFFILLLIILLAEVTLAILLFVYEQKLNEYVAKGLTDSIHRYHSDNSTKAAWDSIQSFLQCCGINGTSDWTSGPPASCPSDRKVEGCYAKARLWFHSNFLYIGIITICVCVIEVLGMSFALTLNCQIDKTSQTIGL
UniProt Q9BT78, sequence (Q9BT78 whole entry, looked up): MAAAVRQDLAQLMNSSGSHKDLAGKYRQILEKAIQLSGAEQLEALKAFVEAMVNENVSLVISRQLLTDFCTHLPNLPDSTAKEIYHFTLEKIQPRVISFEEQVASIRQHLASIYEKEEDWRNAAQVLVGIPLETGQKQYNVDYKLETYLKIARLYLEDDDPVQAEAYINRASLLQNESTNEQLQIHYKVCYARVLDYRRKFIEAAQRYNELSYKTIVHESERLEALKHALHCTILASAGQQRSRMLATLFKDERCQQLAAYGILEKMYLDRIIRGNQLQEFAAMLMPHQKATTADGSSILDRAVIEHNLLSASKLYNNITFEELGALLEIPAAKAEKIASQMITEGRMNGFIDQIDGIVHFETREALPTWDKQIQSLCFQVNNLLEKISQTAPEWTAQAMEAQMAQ
UniProt P21964, sequence (P21964 whole entry, looked up): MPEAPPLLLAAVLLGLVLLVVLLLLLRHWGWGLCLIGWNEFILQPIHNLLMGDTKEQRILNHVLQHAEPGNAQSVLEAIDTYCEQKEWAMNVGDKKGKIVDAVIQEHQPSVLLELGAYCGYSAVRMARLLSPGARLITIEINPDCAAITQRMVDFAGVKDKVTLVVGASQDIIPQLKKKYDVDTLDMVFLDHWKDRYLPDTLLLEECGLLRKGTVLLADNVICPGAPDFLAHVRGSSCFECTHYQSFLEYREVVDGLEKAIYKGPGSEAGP
UniProt Q96KP4, sequence (Q96KP4 whole entry, looked up): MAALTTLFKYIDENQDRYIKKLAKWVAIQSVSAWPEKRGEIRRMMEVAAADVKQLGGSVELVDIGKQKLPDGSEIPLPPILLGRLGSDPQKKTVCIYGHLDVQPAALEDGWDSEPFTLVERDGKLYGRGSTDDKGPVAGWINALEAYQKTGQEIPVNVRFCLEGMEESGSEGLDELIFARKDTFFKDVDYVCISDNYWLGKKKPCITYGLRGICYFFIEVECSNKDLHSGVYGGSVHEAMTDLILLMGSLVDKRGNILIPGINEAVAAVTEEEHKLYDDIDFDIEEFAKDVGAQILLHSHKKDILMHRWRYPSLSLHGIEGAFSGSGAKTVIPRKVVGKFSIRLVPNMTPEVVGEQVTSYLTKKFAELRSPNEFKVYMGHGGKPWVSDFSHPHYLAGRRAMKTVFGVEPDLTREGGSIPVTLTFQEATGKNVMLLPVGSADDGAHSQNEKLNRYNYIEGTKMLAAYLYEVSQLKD

Target | log2 fold change
CNDP2 (UniProt Q96KP4) | 0.015
CSNK1A1 (UniProt P48729) | 0.017
CNTN4 (UniProt Q8IWV2) | -0.087
CRLF3 (UniProt Q8IUI8) | 0.019
CDC123 (UniProt O75794) | 0.115
CPT1A (UniProt P50416) | 0.079
CERS2 (UniProt Q96G23) | -0.032
COQ7 (UniProt Q99807) | 0.019
CELF2 isoform 3 (UniProt O95319) | 0.102
COPS8 (UniProt Q99627) | 0.054
CBX1 (UniProt P83916) | -0.056
CDK5RAP3 isoform 4 (UniProt Q96JB5) | 0.016
CD53 (UniProt P19397) | -0.11
CCNK isoform 4 (UniProt O75909) | 0.016
COPS4 (UniProt Q9BT78) | 0.002
COASY isoform 2 (UniProt Q13057) | 0.045
CDKN2AIP (UniProt Q9NXV6) | 0.021
CDK6 (UniProt Q00534) | -0.012
CHCHD1 (UniProt Q96BP2) | 0.036
CLUH (UniProt O75153) | 0.01
CALCOCO2 isoform 4 (UniProt Q13137) | -0.037
COMT (UniProt P21964) | 0.02
COPS3 (UniProt Q9UNS2) | -0.006
